In PubChem BioAssay (NCI):
About 83,000 compounds went through this panel and 20% of them were active in at least one assay; those are over-represented in the sample as a whole.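 Cells were grown in 96-well plates and exposed to the test compound at a single concentration for 48 hours; results are reported as percent growth, with values below 10 considered active.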 Unmarked numbers belong to inactive results. Activity calls are given as the source filed them.

Each compound was assayed on UACC-62 melanoma (assay: NCI-60 one-dose screen, 48 h (100 = growth as untreated, 0 = no growth, -100 = all killed)). Settings: 10 µM unless noted.
For `CC(=O)O[C@H]1[C@H](CC#CC#CC[C@@H]2C[C@]3(C)[C@H]4CC=C5[C@H]6[C@@H](C)[C@H](C)CC[C@]6(C(=O)NCCCCCCCCN)CC[C@@]5(C)[C@]4(C)CC[C@H]3C(C)(C)[C@H]2OC(C)=O)C[C@]2(C)[C@H]3CC=C4[C@H]5[C@@H](C)[C@H](C)CC[C@]5(C(=O)NCCCCCCCCN)CC[C@@]4(C)[C@]3(C)CC[C@H]2C1(C)C`, the growth was 112%.
`N#Cc1c(N)c(C(=O)c2ccc3c(c2)OCCO3)n2c1CCCC2` was tested, and the growth was 38%.
`Cc1c(O)c(=O)n(-c2ccccc2)n1C` gave a growth of 98.7%.
`COc1ccc2[nH]c(O)c(/C=c3/ccc4c(c3)N=C(c3ccc(C(F)(F)F)cc3)N=4)c2c1` gave a growth of 86%.
`COc1ccc(/C=C/C(=O)c2ccc(NC(=O)CSc3nnc(-c4ccc(OC)cc4)n3-c3ccccc3)cc2)cc1` gave a growth of 89.4%.
With `N=C(N)c1ccc(-c2ccc(-c3cc(Cl)cc(Cl)c3)o2)nc1` the growth was -86.2% (active).
For `CN(C)c1ccc(N2Cc3ccccc3OC3=C2C(=O)c2c(O)ccc(O)c2C3=O)cn1`, the growth was -87.4% (active).
Compound `COc1ccccc1/C=N\NC(=S)Nc1ccc(F)cc1` has a growth of 58.9%.
`FC(F)(F)C1=NNC(c2ccc3ccccc3c2)=NN1` showed a growth of 101%.
With `CCCC(CCC)NCC(O)c1cc(-c2ccc(C(F)(F)F)cc2)nc(C(F)(F)F)c1` (centres undefined) the growth was -68.1% (active).
With `CCOC(=O)c1c(NC(=O)c2ccccc2)sc2c(O)c(CN(CC)CC)ccc12` the growth was 21.2%.
Work on `CCOC(C)(c1ccc(Cl)cc1)C1CCNCC1` (centres undefined) yielded a growth of 101%.
In the case of `O=S(=O)(NCC[C@@H]1C[C@H]1c1ccc2ccccc2c1)c1ccc(C(F)(F)F)cc1`, the growth was 78.5%.
For `CC(CN1CCN(C)CC1)CN1c2ccccc2Sc2ccc(C(F)(F)F)cc21` (centres undefined), the growth was -40.4% (active).
`NC(=S)N/N=C(/c1cccs1)C1CC1` was tested, and the growth was 98.8%.
In the case of `COc1cc(C2Nc3ccccc3S2)cc(CN2CCOCC2)c1O` (centres undefined), the growth was 57.3%.
`O=[N+]([O-])c1cccc([I+]c2ccccc2)c1` was tested, and the growth was 52.2%.
`C=CCn1c(SCC(=O)Nc2ccc(/C(C)=N\O)cc2)nnc1-c1cc(-c2ccccc2)nc2ccccc12` gave a growth of 24.3%.
For `C=CC[C@]1(O)CC[C@H]2[C@@H]3CCc4cc(O)ccc4[C@H]3CC[C@@]21C`, the growth was 89.4%.
`CC(=O)c1c(O)c(C)c(O)c2c1OC1=CC(=O)/C(=C(/C)N)C(=O)C12C` (centres undefined) was tested, and the growth was 77.8%.
`COc1c(B(O)O)cccc1-c1nc2c(F)cc3n[nH]c(C)c3c2c2c1CCCC2` was tested, and the growth was 3.54% (active).
In the case of `CCCCNCC(O)c1cc(-c2ccc(C(F)(F)F)cc2)nc(-c2ccc(C(F)(F)F)cc2)c1` (centres undefined), the growth was -83.4% (active).
For `Oc1[nH]c2ccc(Cl)cc2c1/C=c1/ccc2c(c1)N=C(c1ccc(F)cc1)N=2`, the growth was 69%.
With `COc1ccc(C(=O)c2c(N)nc3n2CCCC3)cc1OC` the growth was 109%.
`CCOC(=O)Nc1ccc2nc(-c3cscn3)[nH]c2c1` showed a growth of 45.4%.
Compound `CCOC(=O)C(Nc1ccccc1)C(=O)OCC` has a growth of 104%.
For `COS(=O)(=O)CCN(CCOS(C)(=O)=O)S(C)(=O)=O`, the growth was 102%.
In the case of `O=C(c1ccccc1)N(CCCCl)C(=O)N(CCCCl)C(=O)c1ccccc1`, the growth was 65.2%.
For `OC(c1cc2cc(Cl)ccc2c2cc(C(F)(F)F)ccc12)C1CCCCN1` (centres undefined), the growth was -72.7% (active).
With `CC(C)CC(NC(=O)C(CCCN=C(N)N)NC(=O)OCc1ccccc1)C(=O)NC(CNC(=O)/C=C/c1ccccc1)C(C)C` (centres undefined) the growth was 102%.
`OC(c1cc2c(Cl)cc(Cl)cc2c2cc(C(F)(F)F)ccc12)C1CCCCN1` (centres undefined) was tested, and the growth was -72.4% (active).
Compound `N#CC1=C(N)Oc2nc[nH]c(=O)c2C1c1cccs1` (centres undefined) has a growth of 104%.
`Cc1cc(C)cc(Nc2cc(C)nc3nc(C(F)(F)F)nn23)c1` was tested, and the growth was -33.8% (active).
`Cc1ccc(N2C3c4ccccc4N(S(=O)(=O)c4ccc(C)cc4)C2c2ccccc2N3S(=O)(=O)c2ccc(C)cc2)cc1` was tested, and the growth was 99.6%.
In the case of `CCOC(=O)c1ccc(NC(=O)NC2=NCCS2)cc1`, the growth was 78.9%.

What follows are compounds tested on LOX IMVI melanoma in the same assay as above. Settings: 10 µM unless noted.
Compound `[O-]/[N+](=C\c1ccccc1)CC1(O)CCCCC1` has a growth of 101%.
Work on `CC(=O)O[C@H]1[C@H](CC#CC#CC[C@@H]2C[C@]3(C)[C@H]4CC=C5[C@H]6[C@@H](C)[C@H](C)CC[C@]6(C(=O)NCCCCCCCCN)CC[C@@]5(C)[C@]4(C)CC[C@H]3C(C)(C)[C@H]2OC(C)=O)C[C@]2(C)[C@H]3CC=C4[C@H]5[C@@H](C)[C@H](C)CC[C@]5(C(=O)NCCCCCCCCN)CC[C@@]4(C)[C@]3(C)CC[C@H]2C1(C)C` yielded a growth of 96.9%.
In the case of `N#Cc1c(N)c(C(=O)c2ccc3c(c2)OCCO3)n2c1CCCC2`, the growth was 32.2%.
Compound `Cc1c(O)c(=O)n(-c2ccccc2)n1C` has a growth of 105%.
Compound `COc1ccc2[nH]c(O)c(/C=c3/ccc4c(c3)N=C(c3ccc(C(F)(F)F)cc3)N=4)c2c1` has a growth of 58.2%.
`COc1ccc(/C=C/C(=O)c2ccc(NC(=O)CSc3nnc(-c4ccc(OC)cc4)n3-c3ccccc3)cc2)cc1` showed a growth of 102%.
In the case of `N=C(N)c1ccc(-c2ccc(-c3cc(Cl)cc(Cl)c3)o2)nc1`, the growth was -86.7% (active).
`CN(C)c1ccc(N2Cc3ccccc3OC3=C2C(=O)c2c(O)ccc(O)c2C3=O)cn1` was tested, and the growth was -68.1% (active).
For `COc1ccccc1/C=N\NC(=S)Nc1ccc(F)cc1`, the growth was 78.4%.
In the case of `FC(F)(F)C1=NNC(c2ccc3ccccc3c2)=NN1`, the growth was 90.5%.
`CCCC(CCC)NCC(O)c1cc(-c2ccc(C(F)(F)F)cc2)nc(C(F)(F)F)c1` (centres undefined) was tested, and the growth was -64.2% (active).
Compound `CCOC(=O)c1c(NC(=O)c2ccccc2)sc2c(O)c(CN(CC)CC)ccc12` has a growth of 13.3%.
`CCOC(C)(c1ccc(Cl)cc1)C1CCNCC1` (centres undefined) showed a growth of 65.2%.
`O=S(=O)(NCC[C@@H]1C[C@H]1c1ccc2ccccc2c1)c1ccc(C(F)(F)F)cc1` gave a growth of 97.8%.
In the case of `CC(CN1CCN(C)CC1)CN1c2ccccc2Sc2ccc(C(F)(F)F)cc21` (centres undefined), the growth was -2.88% (active).
For `NC(=S)N/N=C(/c1cccs1)C1CC1`, the growth was 68.3%.
In the case of `COc1cc(C2Nc3ccccc3S2)cc(CN2CCOCC2)c1O` (centres undefined), the growth was 78.2%.
With `O=[N+]([O-])c1cccc([I+]c2ccccc2)c1` the growth was 36.2%.
With `C=CCn1c(SCC(=O)Nc2ccc(/C(C)=N\O)cc2)nnc1-c1cc(-c2ccccc2)nc2ccccc12` the growth was -58.1% (active).
`C=CC[C@]1(O)CC[C@H]2[C@@H]3CCc4cc(O)ccc4[C@H]3CC[C@@]21C` was tested, and the growth was 92.6%.
With `CC(=O)c1c(O)c(C)c(O)c2c1OC1=CC(=O)/C(=C(/C)N)C(=O)C12C` (centres undefined) the growth was 86.6%.
`COc1c(B(O)O)cccc1-c1nc2c(F)cc3n[nH]c(C)c3c2c2c1CCCC2` showed a growth of 11.8%.
With `CCCCNCC(O)c1cc(-c2ccc(C(F)(F)F)cc2)nc(-c2ccc(C(F)(F)F)cc2)c1` (centres undefined) the growth was -67.2% (active).
`Oc1[nH]c2ccc(Cl)cc2c1/C=c1/ccc2c(c1)N=C(c1ccc(F)cc1)N=2` showed a growth of 46.1%.
Work on `COc1ccc(C(=O)c2c(N)nc3n2CCCC3)cc1OC` yielded a growth of 97%.
`CCOC(=O)Nc1ccc2nc(-c3cscn3)[nH]c2c1` was tested, and the growth was 46.6%.
Compound `CCOC(=O)C(Nc1ccccc1)C(=O)OCC` has a growth of 93.5%.
`CN1CCN(Cc2ccc(NC(=O)c3cncc(C#Cc4ncc5ccccn45)c3)cc2C(F)(F)F)CC1` showed a growth of 25.7%.
In the case of `COS(=O)(=O)CCN(CCOS(C)(=O)=O)S(C)(=O)=O`, the growth was 96.5%.
`O=C(c1ccccc1)N(CCCCl)C(=O)N(CCCCl)C(=O)c1ccccc1` was tested, and the growth was 90%.
In the case of `OC(c1cc2cc(Cl)ccc2c2cc(C(F)(F)F)ccc12)C1CCCCN1` (centres undefined), the growth was -39.8% (active).
For `CC(C)CC(NC(=O)C(CCCN=C(N)N)NC(=O)OCc1ccccc1)C(=O)NC(CNC(=O)/C=C/c1ccccc1)C(C)C` (centres undefined), the growth was 94.8%.
For `CCn1c(CN2CCN(Cc3ccccc3)CC2)nc2cc(NC(=O)c3cccs3)ccc21`, the growth was -89.7% (active).
Compound `COc1cc(C)cc2oc3oc(=O)c(-c4csc(-c5cc6ccccc6oc5=O)n4)cc3c(=O)c12` has a growth of 94.6%.
With `OC(c1cc2c(Cl)cc(Cl)cc2c2cc(C(F)(F)F)ccc12)C1CCCCN1` (centres undefined) the growth was -66.2% (active).
Compound `N#CC1=C(N)Oc2nc[nH]c(=O)c2C1c1cccs1` (centres undefined) has a growth of 100%.
With `Cc1cc(C)cc(Nc2cc(C)nc3nc(C(F)(F)F)nn23)c1` the growth was 24.1%.
`Cc1ccc(N2C3c4ccccc4N(S(=O)(=O)c4ccc(C)cc4)C2c2ccccc2N3S(=O)(=O)c2ccc(C)cc2)cc1` was tested, and the growth was 98.7%.
For `CCOC(=O)c1ccc(NC(=O)NC2=NCCS2)cc1`, the growth was 92.4%.
